# Measurements taken from the supplement of paper PMC10849652.
# About 7,900 targets were measured; listed, in parts, are those with a hit and a random draw of the rest. About 0.6% of all pairs of compound and target were hits. Unmarked numbers belong to inactive results.
# Compound: c1cn2cc(-c3ccc4cn[nH]c4c3)nc(Nc3ccc(N4CCOCC4)cc3)c2n1 [entospletinib]
# Test: log2 fold change, soluble protein after heating vs DMSO (PISA); higher = thermal stabilisation; K562 cells, 10 uM, 30 min; active = over 0.2 and 3.5 SD of the protein, either way, in both replicates (recomputed)
# Summary of the method: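 Values are thermal stability changes relative to control samples and are taken from duplicates. They are stated as log2 fold changes. Before quantification by TMTpro 16plex LC-MS/MS with equalised channel sums, K562 cells at 2×10^6 cells/mL were treated with 10 μM compound for 30 min, heated in aliquots for 3 min across 48°C-58°C, pooled, extracted in PBS with 0.5% NP-40 at 4°C, and centrifuged at 21,000xg for 90 min to give the soluble supernatant.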
# UniProt P05362, sequence (P05362 whole entry, looked up): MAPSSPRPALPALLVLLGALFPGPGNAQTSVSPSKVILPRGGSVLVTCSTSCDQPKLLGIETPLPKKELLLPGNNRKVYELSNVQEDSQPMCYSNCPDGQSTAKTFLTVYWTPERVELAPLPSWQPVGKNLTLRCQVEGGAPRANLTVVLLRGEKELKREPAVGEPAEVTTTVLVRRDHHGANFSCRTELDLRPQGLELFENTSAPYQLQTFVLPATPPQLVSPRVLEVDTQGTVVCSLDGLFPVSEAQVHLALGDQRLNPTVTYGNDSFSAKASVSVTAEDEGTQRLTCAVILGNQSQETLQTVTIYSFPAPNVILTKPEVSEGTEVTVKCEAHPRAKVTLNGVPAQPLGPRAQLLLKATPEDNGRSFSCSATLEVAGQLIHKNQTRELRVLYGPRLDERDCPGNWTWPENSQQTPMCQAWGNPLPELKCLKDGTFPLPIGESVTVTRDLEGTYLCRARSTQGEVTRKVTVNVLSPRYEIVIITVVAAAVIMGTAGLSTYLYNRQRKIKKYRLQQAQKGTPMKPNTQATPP
# UniProt Q7Z4H3, sequence (Q7Z4H3 whole entry, looked up): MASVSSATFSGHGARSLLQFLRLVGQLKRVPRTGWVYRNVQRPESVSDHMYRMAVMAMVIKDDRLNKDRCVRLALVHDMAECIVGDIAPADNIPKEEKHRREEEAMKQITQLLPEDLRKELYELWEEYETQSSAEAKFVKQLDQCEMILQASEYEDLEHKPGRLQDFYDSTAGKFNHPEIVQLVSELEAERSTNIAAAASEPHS
# UniProt Q02790, sequence (Q02790 whole entry, looked up): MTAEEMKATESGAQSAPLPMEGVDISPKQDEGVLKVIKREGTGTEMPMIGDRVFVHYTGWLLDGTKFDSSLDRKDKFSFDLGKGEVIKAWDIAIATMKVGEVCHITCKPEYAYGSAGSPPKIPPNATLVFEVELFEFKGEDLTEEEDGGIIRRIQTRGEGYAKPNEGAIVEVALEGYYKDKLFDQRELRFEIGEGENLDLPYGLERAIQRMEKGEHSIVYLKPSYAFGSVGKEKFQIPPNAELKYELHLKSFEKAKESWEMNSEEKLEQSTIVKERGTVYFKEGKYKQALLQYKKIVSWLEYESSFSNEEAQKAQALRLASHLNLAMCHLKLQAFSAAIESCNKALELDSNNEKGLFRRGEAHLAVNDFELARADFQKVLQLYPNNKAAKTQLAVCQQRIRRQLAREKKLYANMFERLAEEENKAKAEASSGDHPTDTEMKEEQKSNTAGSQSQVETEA
# UniProt P39748, sequence (P39748 whole entry, looked up): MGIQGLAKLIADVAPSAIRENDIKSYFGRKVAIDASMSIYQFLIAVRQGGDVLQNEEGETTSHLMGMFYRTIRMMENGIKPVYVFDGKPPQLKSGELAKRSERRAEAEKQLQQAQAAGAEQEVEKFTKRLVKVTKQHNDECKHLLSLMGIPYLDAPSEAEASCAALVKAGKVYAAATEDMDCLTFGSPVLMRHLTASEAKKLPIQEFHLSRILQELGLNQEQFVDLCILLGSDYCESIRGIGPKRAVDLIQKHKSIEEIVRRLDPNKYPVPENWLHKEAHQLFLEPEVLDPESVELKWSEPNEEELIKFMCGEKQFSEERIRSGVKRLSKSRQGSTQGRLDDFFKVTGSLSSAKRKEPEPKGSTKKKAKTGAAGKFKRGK
# UniProt Q8NB37, sequence (Q8NB37 whole entry, looked up): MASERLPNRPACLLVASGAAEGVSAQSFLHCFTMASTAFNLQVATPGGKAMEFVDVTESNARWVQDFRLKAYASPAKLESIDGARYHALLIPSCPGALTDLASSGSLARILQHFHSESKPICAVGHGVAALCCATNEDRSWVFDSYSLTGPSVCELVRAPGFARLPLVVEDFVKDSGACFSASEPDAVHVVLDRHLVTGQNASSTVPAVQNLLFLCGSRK
# UniProt Q8WUI4, sequence (Q8WUI4 whole entry, looked up): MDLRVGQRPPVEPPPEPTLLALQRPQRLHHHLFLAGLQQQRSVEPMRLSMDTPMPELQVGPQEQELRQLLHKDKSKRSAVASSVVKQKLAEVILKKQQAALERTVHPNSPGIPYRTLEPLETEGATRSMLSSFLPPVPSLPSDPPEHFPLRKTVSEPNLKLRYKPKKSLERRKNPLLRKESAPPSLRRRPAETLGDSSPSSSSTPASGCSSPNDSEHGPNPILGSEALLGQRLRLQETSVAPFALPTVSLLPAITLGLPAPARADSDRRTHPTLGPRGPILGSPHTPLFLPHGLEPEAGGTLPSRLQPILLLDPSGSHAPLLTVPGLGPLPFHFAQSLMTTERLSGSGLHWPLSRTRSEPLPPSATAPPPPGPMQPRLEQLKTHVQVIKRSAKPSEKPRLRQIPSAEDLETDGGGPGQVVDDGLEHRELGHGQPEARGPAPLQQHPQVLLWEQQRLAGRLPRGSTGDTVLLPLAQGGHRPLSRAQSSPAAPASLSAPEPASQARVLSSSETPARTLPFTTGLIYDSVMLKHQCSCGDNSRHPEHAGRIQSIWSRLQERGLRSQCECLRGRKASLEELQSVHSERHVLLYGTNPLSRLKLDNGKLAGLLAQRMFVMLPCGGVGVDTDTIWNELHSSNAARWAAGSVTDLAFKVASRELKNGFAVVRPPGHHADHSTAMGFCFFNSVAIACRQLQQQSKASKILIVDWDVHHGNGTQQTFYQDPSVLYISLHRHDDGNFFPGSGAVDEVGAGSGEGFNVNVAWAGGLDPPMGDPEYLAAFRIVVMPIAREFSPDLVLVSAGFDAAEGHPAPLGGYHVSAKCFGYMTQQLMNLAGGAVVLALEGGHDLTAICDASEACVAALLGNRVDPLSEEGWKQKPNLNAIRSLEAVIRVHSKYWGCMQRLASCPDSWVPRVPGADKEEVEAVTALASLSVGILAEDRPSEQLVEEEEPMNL
# UniProt P37268, sequence (P37268 whole entry, looked up): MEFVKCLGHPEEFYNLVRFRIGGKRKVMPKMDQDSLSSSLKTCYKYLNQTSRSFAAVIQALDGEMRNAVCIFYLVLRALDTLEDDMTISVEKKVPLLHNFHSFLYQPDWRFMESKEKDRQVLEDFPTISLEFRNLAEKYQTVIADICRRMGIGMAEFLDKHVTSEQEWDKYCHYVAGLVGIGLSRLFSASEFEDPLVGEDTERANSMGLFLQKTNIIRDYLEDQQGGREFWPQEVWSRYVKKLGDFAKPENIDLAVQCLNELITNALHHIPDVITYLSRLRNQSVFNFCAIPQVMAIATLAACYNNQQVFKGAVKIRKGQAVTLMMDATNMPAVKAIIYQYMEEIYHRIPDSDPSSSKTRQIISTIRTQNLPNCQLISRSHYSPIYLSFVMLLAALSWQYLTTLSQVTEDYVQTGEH
# UniProt Q9Y613, sequence (Q9Y613 whole entry, looked up): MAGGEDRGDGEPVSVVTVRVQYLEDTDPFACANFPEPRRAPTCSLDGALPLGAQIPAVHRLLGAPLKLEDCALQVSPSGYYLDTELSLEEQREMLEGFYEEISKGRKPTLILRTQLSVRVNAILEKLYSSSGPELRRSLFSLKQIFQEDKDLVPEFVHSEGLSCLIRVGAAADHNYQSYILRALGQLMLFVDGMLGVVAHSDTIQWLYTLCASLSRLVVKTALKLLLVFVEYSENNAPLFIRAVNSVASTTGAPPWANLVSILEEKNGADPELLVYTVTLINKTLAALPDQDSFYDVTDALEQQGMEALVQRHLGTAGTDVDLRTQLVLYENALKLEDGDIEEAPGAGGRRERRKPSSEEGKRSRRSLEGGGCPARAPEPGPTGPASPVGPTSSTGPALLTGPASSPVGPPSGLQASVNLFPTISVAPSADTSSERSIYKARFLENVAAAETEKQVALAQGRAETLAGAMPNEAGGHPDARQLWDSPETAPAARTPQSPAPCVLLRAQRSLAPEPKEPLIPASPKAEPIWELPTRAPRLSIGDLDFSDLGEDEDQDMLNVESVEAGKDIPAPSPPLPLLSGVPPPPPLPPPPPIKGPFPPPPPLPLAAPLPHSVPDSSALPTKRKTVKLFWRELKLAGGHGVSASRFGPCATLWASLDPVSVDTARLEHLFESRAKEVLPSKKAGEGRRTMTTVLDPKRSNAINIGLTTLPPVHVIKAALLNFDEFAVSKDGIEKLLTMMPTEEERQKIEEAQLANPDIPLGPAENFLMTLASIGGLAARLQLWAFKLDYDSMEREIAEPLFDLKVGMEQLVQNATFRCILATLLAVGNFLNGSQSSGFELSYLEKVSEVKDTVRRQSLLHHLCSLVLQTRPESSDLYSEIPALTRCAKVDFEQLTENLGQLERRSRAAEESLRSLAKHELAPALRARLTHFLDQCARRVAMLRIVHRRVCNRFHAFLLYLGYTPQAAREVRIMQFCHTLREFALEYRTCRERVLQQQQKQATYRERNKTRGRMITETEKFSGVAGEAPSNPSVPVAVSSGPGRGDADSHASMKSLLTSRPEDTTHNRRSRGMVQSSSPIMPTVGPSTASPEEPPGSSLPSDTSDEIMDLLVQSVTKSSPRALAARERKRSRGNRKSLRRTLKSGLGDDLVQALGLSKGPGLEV
# UniProt P49841, sequence (P49841 whole entry, looked up): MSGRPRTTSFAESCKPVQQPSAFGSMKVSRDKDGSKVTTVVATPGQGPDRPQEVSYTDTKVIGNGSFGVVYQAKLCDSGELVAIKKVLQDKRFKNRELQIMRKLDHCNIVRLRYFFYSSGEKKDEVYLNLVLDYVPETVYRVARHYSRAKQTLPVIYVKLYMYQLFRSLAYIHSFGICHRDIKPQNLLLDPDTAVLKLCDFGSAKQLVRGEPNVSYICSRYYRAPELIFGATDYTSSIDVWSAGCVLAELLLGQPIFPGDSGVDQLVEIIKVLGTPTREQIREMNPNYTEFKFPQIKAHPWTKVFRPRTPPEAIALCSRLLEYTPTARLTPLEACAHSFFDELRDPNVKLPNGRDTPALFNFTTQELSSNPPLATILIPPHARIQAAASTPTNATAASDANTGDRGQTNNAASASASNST
# UniProt Q8WXD5, sequence (Q8WXD5 whole entry, looked up): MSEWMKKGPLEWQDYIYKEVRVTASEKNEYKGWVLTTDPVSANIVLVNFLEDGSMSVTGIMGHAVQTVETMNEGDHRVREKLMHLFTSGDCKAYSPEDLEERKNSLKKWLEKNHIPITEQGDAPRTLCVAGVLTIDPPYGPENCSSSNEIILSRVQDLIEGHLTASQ
row,Target,log2 fold change
1,HDAC7 isoform 5 (UniProt Q8WUI4),-0.024
2,FEN1 (UniProt P39748),-0.051
3,GLA (UniProt P06280),0.017
4,FIS1 (UniProt Q9Y3D6),0.038
5,FDFT1 (UniProt P37268),-0.019
6,GEMIN5 (UniProt Q8TEQ6),0.058
7,HNRNPUL2 (UniProt Q1KMD3),0.007
8,GTF2B (UniProt Q00403),-0.04
9,GPX4 (UniProt P36969),0.02
10,FMC1 (UniProt Q96HJ9),0
11,FANCI (UniProt Q9NVI1),-0.013
12,GTPBP6 (UniProt O43824),-0.092
13,GEMIN6 (UniProt Q8WXD5),0.082
14,FMR1 (UniProt Q06787),0.01
15,HEATR5B (UniProt Q9P2D3),-0.025
16,GHDC (UniProt Q8N2G8),0.038
17,H2AFX (UniProt P16104),-0.005
18,HECTD1 (UniProt Q9ULT8),-0.057
19,GATD1 (UniProt Q8NB37),-0.021
20,HBQ1 (UniProt P09105),0.001

row,Target,log2 fold change
1,FNTB (UniProt P49356),-0.143
2,HDAC2 (UniProt Q92769),0
3,HIP1R (UniProt O75146),-0.029
4,HNRNPF (UniProt P52597),0.046
5,GNPAT (UniProt O15228),0.003
6,FHOD1 (UniProt Q9Y613),0.209
7,HDDC2 (UniProt Q7Z4H3),-0.001
8,HDAC10 (UniProt Q969S8),0.058
9,HIST2H2BF isoform 2 (UniProt Q5QNW6),0.06
10,HS1BP3 (UniProt Q53T59),-0.126
11,GSK3B isoform 2 (UniProt P49841),-0.028
12,GSK3A (UniProt P49840),-0.028
13,HMG20A (UniProt Q9NP66),-0.049
14,ICAM1 (UniProt P05362),-0.007
15,FKBP4 (UniProt Q02790),-0.019
16,GOLPH3 (UniProt Q9H4A6),-0.016
17,GAK (UniProt O14976),0.371
18,GDPD1 (UniProt Q8N9F7),0.04
19,GPS2 (UniProt Q13227),0.058
20,GGA2 (UniProt Q9UJY4),-0.117
